# Laboratory results as given in paper PMC7862700, “An all-to-all approach to the identification of sequence-specific readers for epigenetic DNA modifications on cytosine”.
# What was measured:
# Experiment in all cases: DAPPL (digital affinity profiling via proximity ligation, sequencing); 10 mM Tris-HCl pH 7.5, 50 mM NaCl, 1 mM DTT, 4% glycerol, room temperature, 30 min; GST-TFs on glutathione beads, 16-mer random dsDNA library, 0.1% formaldehyde crosslink after washing; high values mean tight binding
# [1] = molecular target: T1, FLI1 (Homo sapiens, UniProt Q01543 1-452); conditions: protein: recombinant; tags: N-terminal GST; dsDNA, one strand shown
# T1 sequence: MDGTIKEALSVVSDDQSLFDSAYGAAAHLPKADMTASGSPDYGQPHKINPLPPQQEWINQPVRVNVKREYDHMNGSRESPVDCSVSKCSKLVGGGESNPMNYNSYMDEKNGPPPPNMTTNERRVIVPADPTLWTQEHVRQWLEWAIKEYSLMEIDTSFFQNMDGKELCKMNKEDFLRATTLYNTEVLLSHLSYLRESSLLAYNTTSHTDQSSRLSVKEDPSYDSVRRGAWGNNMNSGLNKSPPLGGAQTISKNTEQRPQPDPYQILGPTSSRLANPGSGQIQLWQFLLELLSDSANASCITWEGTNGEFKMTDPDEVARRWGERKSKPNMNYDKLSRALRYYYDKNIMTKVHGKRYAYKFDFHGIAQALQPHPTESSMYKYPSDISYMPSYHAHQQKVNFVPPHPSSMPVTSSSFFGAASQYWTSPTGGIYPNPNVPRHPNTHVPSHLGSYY
# How it was run: (§1)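 Human transcription factors fused to GST were expressed in yeast, captured on glutathione beads, given DNA barcodes and pooled with a GST-only negative control. Pools were incubated with 200 nmole of a 16-mer random double-stranded DNA library in Tris/NaCl/DTT/glycerol buffer at room temperature for 30 min. They were then washed, crosslinked with 0.1% formaldehyde, proximity-ligated (BsaI/T4 ligase, 1 h, 37 °C), PCR-amplified and sequenced on an Illumina NextSeq500. Binding signal is each 6-mer's read frequency for a factor divided by its frequency for the GST control.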
# [2] = molecular target: T2, ELK1 (Homo sapiens, UniProt P19419 1-428); conditions: protein: recombinant; tags: N-terminal GST; dsDNA, one strand shown
# T2 sequence: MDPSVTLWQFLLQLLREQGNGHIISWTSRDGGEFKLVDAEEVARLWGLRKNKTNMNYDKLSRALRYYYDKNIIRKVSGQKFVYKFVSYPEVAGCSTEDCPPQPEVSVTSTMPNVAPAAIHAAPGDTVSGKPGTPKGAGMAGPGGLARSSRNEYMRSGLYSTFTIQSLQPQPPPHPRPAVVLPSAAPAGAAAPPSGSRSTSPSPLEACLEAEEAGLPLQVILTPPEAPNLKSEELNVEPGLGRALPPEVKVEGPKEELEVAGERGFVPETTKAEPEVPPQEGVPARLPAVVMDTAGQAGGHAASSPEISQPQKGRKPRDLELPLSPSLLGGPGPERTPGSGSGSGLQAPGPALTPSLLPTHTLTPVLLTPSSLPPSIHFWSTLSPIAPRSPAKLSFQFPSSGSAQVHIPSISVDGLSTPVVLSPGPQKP
# How it was run: as §1
# [3] = molecular target: T3, GABPA (Homo sapiens, UniProt Q06546 1-454); conditions: protein: recombinant; tags: N-terminal GST; dsDNA, one strand shown
# T3 sequence: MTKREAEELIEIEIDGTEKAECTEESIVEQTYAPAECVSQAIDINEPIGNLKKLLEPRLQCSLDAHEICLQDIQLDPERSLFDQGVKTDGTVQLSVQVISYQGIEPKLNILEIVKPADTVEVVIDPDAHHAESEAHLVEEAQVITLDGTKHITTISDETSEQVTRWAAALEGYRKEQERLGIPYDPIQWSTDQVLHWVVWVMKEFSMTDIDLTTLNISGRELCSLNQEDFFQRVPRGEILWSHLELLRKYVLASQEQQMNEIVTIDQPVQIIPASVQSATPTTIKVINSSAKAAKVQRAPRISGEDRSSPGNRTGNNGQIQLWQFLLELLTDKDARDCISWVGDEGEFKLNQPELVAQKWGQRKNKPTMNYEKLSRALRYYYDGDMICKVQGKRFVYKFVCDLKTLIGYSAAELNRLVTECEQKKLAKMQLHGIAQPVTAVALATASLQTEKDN
# How it was run: as §1
# [4] = molecular target: T4, ERG (Homo sapiens, UniProt P11308 1-479); conditions: protein: recombinant; tags: N-terminal GST; dsDNA, one strand shown
# T4 sequence: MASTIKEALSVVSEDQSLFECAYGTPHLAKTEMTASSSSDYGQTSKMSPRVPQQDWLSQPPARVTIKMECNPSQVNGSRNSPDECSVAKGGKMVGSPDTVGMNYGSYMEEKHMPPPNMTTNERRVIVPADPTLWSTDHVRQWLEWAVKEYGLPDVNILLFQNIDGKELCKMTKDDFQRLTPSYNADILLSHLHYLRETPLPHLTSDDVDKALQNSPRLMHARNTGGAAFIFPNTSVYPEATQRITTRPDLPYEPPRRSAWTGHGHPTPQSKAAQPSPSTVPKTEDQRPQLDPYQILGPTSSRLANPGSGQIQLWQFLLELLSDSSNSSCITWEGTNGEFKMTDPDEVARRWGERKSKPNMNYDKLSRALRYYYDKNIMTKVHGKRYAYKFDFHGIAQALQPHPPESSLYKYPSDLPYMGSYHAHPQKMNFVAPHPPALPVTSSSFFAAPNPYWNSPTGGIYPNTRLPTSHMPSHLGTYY
# How it was run: as §1
# [5] = molecular target: ELF1 (Homo sapiens, UniProt P32519 1-619); conditions: protein: recombinant; tags: N-terminal GST; dsDNA, one strand shown
# How it was run: as §1
# [6] = molecular target: T5, EHF (Homo sapiens, UniProt Q9NZC4 1-300); conditions: protein: recombinant; tags: N-terminal GST; dsDNA, one strand shown
# T5 sequence: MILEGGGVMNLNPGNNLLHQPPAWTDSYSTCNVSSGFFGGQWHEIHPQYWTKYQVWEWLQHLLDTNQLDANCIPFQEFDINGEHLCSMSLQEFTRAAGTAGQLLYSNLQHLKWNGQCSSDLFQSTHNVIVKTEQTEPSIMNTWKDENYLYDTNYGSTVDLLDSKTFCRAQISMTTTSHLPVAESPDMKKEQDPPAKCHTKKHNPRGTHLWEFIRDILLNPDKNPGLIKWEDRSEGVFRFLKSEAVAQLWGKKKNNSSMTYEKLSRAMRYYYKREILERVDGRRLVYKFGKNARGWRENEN
# How it was run: as §1
# [7] = molecular target: SPI1 (Homo sapiens, UniProt P17947 1-270); conditions: protein: recombinant; tags: N-terminal GST; dsDNA, one strand shown
# How it was run: as §1
# [8] = molecular target: SPIB (Homo sapiens, UniProt Q01892 1-262); conditions: protein: recombinant; tags: N-terminal GST; dsDNA, one strand shown
# How it was run: as §1
# [9] = molecular target: T6, ELK3 (Homo sapiens, UniProt P41970 1-407); conditions: protein: recombinant; tags: N-terminal GST; dsDNA, one strand shown
# T6 sequence: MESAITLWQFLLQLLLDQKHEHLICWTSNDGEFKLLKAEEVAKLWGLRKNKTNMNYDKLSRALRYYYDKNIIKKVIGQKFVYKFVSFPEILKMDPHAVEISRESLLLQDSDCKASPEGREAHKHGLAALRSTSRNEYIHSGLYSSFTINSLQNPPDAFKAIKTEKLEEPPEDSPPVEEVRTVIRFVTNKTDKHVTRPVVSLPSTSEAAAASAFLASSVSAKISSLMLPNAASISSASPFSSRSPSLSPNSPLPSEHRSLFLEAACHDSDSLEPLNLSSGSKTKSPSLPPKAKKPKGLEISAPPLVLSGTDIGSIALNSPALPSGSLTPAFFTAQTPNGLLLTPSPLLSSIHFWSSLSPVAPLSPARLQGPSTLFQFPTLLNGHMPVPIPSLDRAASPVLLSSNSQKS
# How it was run: as §1
# [10] = molecular target: T7, FEV (Homo sapiens, UniProt Q99581 1-238); conditions: protein: recombinant; tags: N-terminal GST; dsDNA, one strand shown
# T7 sequence: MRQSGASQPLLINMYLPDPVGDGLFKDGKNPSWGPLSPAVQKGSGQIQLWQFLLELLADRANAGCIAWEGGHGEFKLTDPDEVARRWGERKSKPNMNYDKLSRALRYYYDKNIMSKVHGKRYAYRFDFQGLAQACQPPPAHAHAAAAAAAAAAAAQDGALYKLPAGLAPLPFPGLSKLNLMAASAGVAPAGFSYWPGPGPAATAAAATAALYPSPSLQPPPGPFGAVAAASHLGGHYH
# How it was run: as §1
# [11] = molecular target: ETV5 (Homo sapiens, UniProt P41161 1-510); conditions: protein: recombinant; tags: N-terminal GST; dsDNA, one strand shown
# How it was run: as §1
# [12] = molecular target: HSF1 (Homo sapiens, UniProt Q00613 1-529); conditions: protein: recombinant; tags: N-terminal GST; chain copies: 3; dsDNA, one strand shown
# How it was run: as §1
# [13] = molecular target: T8, SPIC (Homo sapiens, UniProt Q8N5J4 1-248); conditions: protein: recombinant; tags: N-terminal GST; dsDNA, one strand shown
# T8 sequence: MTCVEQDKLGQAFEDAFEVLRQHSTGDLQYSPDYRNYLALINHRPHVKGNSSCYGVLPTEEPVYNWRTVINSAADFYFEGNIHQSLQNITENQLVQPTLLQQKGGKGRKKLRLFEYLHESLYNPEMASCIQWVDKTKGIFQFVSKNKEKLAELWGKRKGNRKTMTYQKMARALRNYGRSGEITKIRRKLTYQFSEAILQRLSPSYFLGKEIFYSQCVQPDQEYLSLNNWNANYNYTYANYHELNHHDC
# How it was run: as §1
# [14] = molecular target: ELF4 (Homo sapiens, UniProt Q99607 1-663); conditions: protein: recombinant; tags: N-terminal GST; dsDNA, one strand shown
# How it was run: as §1
# [15] = molecular target: T9, ELK4 (Homo sapiens, UniProt P28324-2 1-405); conditions: protein: recombinant; tags: N-terminal GST; dsDNA, one strand shown
# T9 sequence: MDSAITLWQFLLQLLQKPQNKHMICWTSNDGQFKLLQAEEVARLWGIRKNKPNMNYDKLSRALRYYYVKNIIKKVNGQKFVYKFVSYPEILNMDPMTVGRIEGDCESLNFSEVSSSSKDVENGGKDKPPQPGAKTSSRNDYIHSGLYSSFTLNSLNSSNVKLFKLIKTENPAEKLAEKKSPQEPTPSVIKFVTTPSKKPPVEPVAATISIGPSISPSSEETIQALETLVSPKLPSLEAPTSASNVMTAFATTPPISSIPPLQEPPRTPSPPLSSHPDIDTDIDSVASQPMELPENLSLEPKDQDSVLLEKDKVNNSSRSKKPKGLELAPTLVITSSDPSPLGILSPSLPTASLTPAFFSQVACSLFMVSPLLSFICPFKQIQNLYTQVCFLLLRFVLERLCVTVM
# How it was run: as §1
# [16] = molecular target: T10, ETV2 (Homo sapiens, UniProt O00321 1-342); conditions: protein: recombinant; tags: N-terminal GST; dsDNA, one strand shown
# T10 sequence: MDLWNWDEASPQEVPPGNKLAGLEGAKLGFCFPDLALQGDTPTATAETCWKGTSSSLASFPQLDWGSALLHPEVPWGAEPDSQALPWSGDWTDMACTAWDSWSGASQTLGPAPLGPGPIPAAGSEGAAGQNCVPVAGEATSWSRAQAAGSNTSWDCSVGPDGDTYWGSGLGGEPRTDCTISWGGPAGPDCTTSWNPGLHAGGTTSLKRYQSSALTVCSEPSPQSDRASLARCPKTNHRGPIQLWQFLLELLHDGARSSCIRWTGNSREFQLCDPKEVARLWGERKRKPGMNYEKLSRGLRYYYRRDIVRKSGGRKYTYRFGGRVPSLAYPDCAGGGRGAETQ
# How it was run: as §1
# [17] = molecular target: T11, ELF3 (Homo sapiens, UniProt P78545 1-371); conditions: protein: recombinant; tags: N-terminal GST; dsDNA, one strand shown
# T11 sequence: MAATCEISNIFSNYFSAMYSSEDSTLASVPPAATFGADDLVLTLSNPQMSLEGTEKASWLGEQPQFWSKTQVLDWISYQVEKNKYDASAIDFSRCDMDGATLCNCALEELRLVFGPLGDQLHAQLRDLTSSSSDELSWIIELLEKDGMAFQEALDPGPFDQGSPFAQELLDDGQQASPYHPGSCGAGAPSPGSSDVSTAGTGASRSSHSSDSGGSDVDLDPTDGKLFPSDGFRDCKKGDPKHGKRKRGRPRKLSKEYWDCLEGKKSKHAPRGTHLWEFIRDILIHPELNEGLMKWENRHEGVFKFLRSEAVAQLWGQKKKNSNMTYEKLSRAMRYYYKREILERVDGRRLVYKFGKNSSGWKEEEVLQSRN
# How it was run: as §1
# [18] = molecular target: CRX (Homo sapiens, UniProt O43186 1-299); conditions: protein: recombinant; tags: N-terminal GST; dsDNA, one strand shown
# How it was run: as §1
# [19] = molecular target: ETV1 (Homo sapiens, UniProt P50549 1-477); conditions: protein: recombinant; tags: N-terminal GST; dsDNA, one strand shown
# How it was run: as §1
# Sequence of HSF1 (Q00613 whole entry): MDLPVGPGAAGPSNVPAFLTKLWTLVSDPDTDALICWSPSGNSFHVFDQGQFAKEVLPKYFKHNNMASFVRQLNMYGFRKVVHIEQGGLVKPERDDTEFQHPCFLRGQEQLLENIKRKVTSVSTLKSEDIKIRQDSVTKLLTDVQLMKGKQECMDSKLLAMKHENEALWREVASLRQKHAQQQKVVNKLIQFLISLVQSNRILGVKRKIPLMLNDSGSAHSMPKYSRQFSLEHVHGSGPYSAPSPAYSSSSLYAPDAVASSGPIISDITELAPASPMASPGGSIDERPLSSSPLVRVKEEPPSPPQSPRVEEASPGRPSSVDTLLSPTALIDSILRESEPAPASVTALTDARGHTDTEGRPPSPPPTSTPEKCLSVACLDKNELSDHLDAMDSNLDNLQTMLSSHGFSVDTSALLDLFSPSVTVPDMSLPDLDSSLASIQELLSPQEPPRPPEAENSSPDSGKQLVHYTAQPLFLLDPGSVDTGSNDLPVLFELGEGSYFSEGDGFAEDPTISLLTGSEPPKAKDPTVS
# Sequence of ELF4 (Q99607 whole entry): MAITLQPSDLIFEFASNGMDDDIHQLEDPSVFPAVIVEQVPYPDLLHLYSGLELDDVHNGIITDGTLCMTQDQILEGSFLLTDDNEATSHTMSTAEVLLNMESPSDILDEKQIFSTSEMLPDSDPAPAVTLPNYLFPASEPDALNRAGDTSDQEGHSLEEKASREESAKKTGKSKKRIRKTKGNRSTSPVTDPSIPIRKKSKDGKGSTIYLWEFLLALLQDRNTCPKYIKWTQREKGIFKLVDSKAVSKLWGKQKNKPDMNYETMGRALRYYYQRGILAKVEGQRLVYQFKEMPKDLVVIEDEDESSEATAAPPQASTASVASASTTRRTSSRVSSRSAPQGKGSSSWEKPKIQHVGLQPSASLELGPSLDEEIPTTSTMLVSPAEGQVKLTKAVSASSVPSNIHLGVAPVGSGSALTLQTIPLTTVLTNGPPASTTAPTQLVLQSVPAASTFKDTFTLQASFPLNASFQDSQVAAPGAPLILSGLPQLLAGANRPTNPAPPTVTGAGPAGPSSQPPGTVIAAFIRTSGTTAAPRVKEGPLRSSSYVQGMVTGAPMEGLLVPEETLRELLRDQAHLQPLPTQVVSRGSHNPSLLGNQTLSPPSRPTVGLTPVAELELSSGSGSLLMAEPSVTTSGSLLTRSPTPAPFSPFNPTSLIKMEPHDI
# Sequence of SPIB (Q01892 whole entry): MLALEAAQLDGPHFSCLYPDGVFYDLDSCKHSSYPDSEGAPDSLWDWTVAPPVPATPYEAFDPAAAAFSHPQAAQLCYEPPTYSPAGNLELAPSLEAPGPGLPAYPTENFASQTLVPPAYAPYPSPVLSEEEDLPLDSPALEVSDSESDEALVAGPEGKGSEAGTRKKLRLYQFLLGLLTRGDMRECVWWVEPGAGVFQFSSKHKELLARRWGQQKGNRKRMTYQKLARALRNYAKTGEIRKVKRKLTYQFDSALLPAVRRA
# Sequence of ETV5 (P41161 whole entry): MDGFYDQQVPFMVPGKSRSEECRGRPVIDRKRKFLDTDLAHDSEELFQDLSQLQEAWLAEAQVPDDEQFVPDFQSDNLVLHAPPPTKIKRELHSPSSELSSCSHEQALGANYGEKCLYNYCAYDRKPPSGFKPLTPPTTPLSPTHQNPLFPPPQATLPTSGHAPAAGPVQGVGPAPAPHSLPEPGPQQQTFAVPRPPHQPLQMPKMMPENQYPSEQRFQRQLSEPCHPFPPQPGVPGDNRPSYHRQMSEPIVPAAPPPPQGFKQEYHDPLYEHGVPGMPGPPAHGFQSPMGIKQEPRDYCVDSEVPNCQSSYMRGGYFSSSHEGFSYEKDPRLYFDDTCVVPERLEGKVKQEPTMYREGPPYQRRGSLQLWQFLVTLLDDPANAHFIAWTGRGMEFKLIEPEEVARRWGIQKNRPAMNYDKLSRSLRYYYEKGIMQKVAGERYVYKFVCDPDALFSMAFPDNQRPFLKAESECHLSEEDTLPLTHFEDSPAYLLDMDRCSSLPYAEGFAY
# Sequence of ELF1 (P32519 whole entry): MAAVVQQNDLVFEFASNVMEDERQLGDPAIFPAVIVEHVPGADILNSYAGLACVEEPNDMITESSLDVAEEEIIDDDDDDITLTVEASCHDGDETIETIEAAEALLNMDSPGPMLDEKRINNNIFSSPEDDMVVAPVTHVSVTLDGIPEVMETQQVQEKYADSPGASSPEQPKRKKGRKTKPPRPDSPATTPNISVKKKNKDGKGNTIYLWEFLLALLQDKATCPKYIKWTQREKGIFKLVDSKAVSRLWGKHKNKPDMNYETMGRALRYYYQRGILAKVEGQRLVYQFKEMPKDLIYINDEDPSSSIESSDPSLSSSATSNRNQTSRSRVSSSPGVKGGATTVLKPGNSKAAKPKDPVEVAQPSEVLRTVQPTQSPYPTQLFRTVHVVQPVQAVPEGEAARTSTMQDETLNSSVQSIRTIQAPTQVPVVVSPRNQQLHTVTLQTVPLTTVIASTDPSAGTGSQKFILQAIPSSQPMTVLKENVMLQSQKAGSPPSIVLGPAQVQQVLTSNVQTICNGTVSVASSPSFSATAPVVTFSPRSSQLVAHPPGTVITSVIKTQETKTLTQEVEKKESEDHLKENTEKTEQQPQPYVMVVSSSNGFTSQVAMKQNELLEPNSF
# Sequence of CRX (O43186 whole entry): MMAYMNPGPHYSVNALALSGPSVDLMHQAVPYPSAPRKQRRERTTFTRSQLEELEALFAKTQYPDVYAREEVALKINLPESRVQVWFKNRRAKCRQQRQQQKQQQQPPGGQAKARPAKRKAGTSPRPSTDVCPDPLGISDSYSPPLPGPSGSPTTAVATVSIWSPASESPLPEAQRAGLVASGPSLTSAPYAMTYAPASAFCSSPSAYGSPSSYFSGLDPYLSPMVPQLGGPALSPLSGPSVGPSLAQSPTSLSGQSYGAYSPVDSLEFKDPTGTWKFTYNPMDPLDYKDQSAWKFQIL
# Sequence of ETV1 (P50549 whole entry): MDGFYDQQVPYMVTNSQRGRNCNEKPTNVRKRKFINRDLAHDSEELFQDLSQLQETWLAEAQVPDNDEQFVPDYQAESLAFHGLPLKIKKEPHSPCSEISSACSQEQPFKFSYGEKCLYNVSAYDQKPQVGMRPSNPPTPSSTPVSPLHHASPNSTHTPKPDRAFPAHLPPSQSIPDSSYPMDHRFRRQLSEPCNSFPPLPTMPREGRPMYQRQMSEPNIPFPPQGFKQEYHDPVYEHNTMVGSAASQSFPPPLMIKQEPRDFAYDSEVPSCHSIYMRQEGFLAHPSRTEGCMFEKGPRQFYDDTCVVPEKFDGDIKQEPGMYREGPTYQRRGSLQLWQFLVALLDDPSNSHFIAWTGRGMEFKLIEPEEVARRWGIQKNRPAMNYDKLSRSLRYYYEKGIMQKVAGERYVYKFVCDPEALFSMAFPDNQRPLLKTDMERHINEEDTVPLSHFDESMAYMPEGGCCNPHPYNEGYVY
sequence,measurement,setting,value
GAATAA,binding signal,[1],"1.01 fold enrichment (6-mer frequency, TF over GST control)"
same,binding signal,[2],"1.08 fold enrichment (6-mer frequency, TF over GST control)"
same,binding signal,[3],"1.07 fold enrichment (6-mer frequency, TF over GST control)"
same,binding signal,[4],"1.06 fold enrichment (6-mer frequency, TF over GST control)"
same,binding signal,[5],"1.09 fold enrichment (6-mer frequency, TF over GST control)"
same,binding signal,[6],"1.09 fold enrichment (6-mer frequency, TF over GST control)"
same,binding signal,[7],"1.03 fold enrichment (6-mer frequency, TF over GST control)"
same,binding signal,[8],"1.11 fold enrichment (6-mer frequency, TF over GST control)"
same,binding signal,[9],"1.17 fold enrichment (6-mer frequency, TF over GST control)"
same,binding signal,[10],"1.08 fold enrichment (6-mer frequency, TF over GST control)"
same,binding signal,[11],"1.09 fold enrichment (6-mer frequency, TF over GST control)"
same,binding signal,[12],"1.62 fold enrichment (6-mer frequency, TF over GST control)"
same,binding signal,[13],"1.17 fold enrichment (6-mer frequency, TF over GST control)"
same,binding signal,[14],"1.13 fold enrichment (6-mer frequency, TF over GST control)"
same,binding signal,[15],"1.04 fold enrichment (6-mer frequency, TF over GST control)"
same,binding signal,[16],"1.13 fold enrichment (6-mer frequency, TF over GST control)"
same,binding signal,[17],"1.12 fold enrichment (6-mer frequency, TF over GST control)"
same,binding signal,[18],"1.57 fold enrichment (6-mer frequency, TF over GST control)"
same,binding signal,[19],"1.03 fold enrichment (6-mer frequency, TF over GST control)"
